# Not all results are given here.
# aSyn UTR act: Activators via SNCA 5'UTR binding, MLPCN. alpha-synuclein 5'UTR reporter, activators screen. activity score, % (tested at 7.5 µM), hits read low. hit rate 7.1% among 300,000; in the data active = activity score below about -60%
# A number is an active result; . = inactive.
SMILES,aSyn UTR act
CCS(=O)(=O)N1N=C(c2cccs2)CC1c1cc2cc(C)ccc2nc1Cl (stereo not drawn),-67.0
COc1ccc(NC(=O)Nc2ccc(F)c(Cl)c2)cc1,-140.3
CC(C)CCNC(=O)c1ccccc1NC(=O)C1=CSCCO1,-119.0
Cc1cc(C(=O)COc2ncnc3sccc23)c(C)n1C1CC1,-79
O=C(CSCC(=O)N1CCOCC1)Nc1nc(-c2ccc3c(c2)OCO3)cs1,-131.1
c1ccc(OCc2cc(-c3ccccc3)no2)cc1,-169.4
O=C(COC(=O)CCN1C(=O)/C(=C\C=C\c2ccccc2)SC1=S)Nc1cc(F)ccc1F,.
Clc1ccc(Nc2ncnc3c2cnn3-c2ccccc2)cc1,-119
CCOC(=O)c1ccccc1NC1c2ccccc2C(=O)N1c1ccc(C)cn1 (stereo not drawn),-85
CCCOc1ccc(OCCSc2nnc(N)s2)cc1,-89.1
COc1ccc(-c2csc(Nc3ncccn3)n2)cc1C,-76
O=C(N/N=C/c1ccnc2ccccc12)c1ccccc1O,-62
CCCSc1nnc(-c2ccccc2N)c(=O)[nH]1,-70
O=C(CC1Sc2ccccc2NC1=O)c1ccc(Br)cc1 (stereo not drawn),-218.0
C=CCSc1nc2ccccc2n1C(=O)/C=C/c1ccc(OC)c(OC)c1,-219
O=C(/C=C/c1ccc(Cl)cc1)NCc1ccco1,-87.2
Cc1cc(NC(=S)NC(=O)C2CC2)ccc1Br,-114
O=C(N/N=C/c1c[nH]c2ccccc12)C1COc2ccccc2O1 (stereo not drawn),.
COc1ccc2[nH]c3c(C)c4ccncc4c(C)c3c2c1,.
c1cncc(Nc2nc(-c3cccs3)cs2)c1,-217.6
Cc1ccc(/C=C/C(=O)N2CCc3ccccc32)o1,-204.2
CCO[C@@H]1OC(C(=O)Nc2ccccc2)=C[C@H](c2coc3ccccc3c2=O)[C@H]1CCCO,.
CC(C)(C)OC(=O)N/N=C/c1ccc(Br)cc1,-132
O=C(CSc1ccsc1[N+](=O)[O-])NCc1ccccc1,-104
N#Cc1c(N2CCCC(O)C2)nc(N)c2c(N)nc3c(c12)CC(=O)N3C12CC3CC(CC(C3)C1)C2 (stereo not drawn),-232
SMILES,aSyn UTR act
Cc1ccc(CNc2ccc3c(c2)ncn3C(C)C)cc1,-144
CCN(CC)c1ccc(C=Nc2ccc(N(C)C)cc2)c(O)c1,-83
O=C(C[n+]1cc(-c2ccc(F)cc2)n2c1CCC2)N1c2ccccc2Sc2ccccc21,-181
O=C(COc1ccc(Oc2ccccc2)cc1)NCc1cn2ccccc2n1,.
O=C(N/N=C/c1ccc(O)c2ncccc12)c1cccc(Br)c1,.
CC(C)c1ccc(OCc2nc(-c3ccccn3)no2)c(Br)c1,-67
CC(C)CCN1C(=O)c2cccc3c(N)ccc(c23)C1=O,.
O=C(N/N=C/C(Br)=C\c1ccccc1)c1ccc2nc[nH]c2c1,-90
Cc1cc(C)n(-c2nnc(NC34CC5CC(CC(C5)C3)C4)nn2)n1,-172.2
CN1CCC(C2(O)c3ccccc3CCc3ccccc32)CC1,-62
COc1cc(SC)ccc1C(=O)OCC(=O)NC1CCCC1,-94
O=C(Nc1ccc(N2CCCC2)cc1)c1ccc(Cl)cc1Cl,-88.4
Cc1ccccc1Cn1cc(NC(=O)c2noc(C(C)C)c2[N+](=O)[O-])cn1,.
Cc1noc(C(=O)Nc2sc3c(c2C#N)CCC3)c1Cl,-67
CN1Cc2cc(C(=O)c3cc(Cl)cc(CSc4ncccn4)c3O)cnc2NC1=O,.
O=C(CSc1nnc(COc2ccc(Cl)cc2)o1)N1c2ccccc2CCc2ccccc21,.
Cc1ccc(/C=C2/NC(=O)N(c3ccccc3)C2=O)o1,-105
COCCN(C(=O)c1ccccc1F)c1nnc(-c2ccc(OC)cc2)s1,-73
Fc1cccc(NCc2cn3ccccc3n2)c1,-97
Cc1ccc(NC(=O)Nc2ccnc(-c3cccnc3)n2)cc1,.
Cc1csc(NC(=O)c2cc3c(s2)CCCCC3)n1,.
O=C(Nc1ccc2oc(-c3cccc4ccccc34)nc2c1)c1ncn[nH]1,-183.8
COc1ccccc1NC1=C(Cl)C(=O)N(C2CCCCC2)C1=O,-91
CC[n+]1c(/C=C/c2ccc(OC)c(OC)c2)ccc2ccccc21,-117.2
S=c1[nH]nc(-c2ccncc2)n1/N=C/C(Cl)=C\c1ccccc1,-220.7
SMILES,aSyn UTR act
CCCCOc1ccc(-c2nc(SCC(N)=O)n[nH]2)cc1,-114
O=C(C1CC(c2ccccc2O)=NO1)N1CCCCC1 (stereo not drawn),-112.1
Cc1cc(C2=NNC(=NCCc3ccccc3)SC2)c(C)n1CC1CCCO1 (stereo not drawn),-147
CC(C)(C)c1cc[n+](C2=C([O-])c3ccccc3C(=O)/C2=N\S(=O)(=O)c2cccs2)cc1,.
CCCN1CCC(=NNc2ccc(C(=O)O)cc2)CC1,-112.6
CC(=O)Nc1ccc(N=Nc2ccccc2)cc1,-179.1
COc1ccc(NC(=O)Nc2ccc(Br)cn2)cc1,-146
O=C(Nc1ccc2oc(-c3ccccc3)nc2c1)c1ccccc1F,-257.3
Nc1ccccc1N=Cc1ccc(-c2cccc(Cl)c2)o1,-145.1
COC(=O)c1ccc(C(=O)NC(=S)Nc2nc3c(s2)CCCC3)cc1,-66.1
COCC(C)n1c(SCc2cc(=O)n3cc(C)ccc3n2)nc2ccccc2c1=O (stereo not drawn),.
NC(=O)c1ccccc1Nc1nc2nc3ccccc3c(=O)n2cc1Br,-82.7
COc1ccc(-n2nnnc2SCc2nc3ccccc3s2)cc1,-160.8
CC1Sc2ccc(C(=O)Nc3ccccc3OC(F)F)cc2NC1=O (stereo not drawn),-80.5
Cc1ccc(SCc2nc(-c3ccccn3)no2)cc1,-106
C#CCN1C(=O)S/C(=C\c2ccc(N3CCOCC3)cc2C)C1=O,-150
COc1ccccc1CNS(=O)(=O)c1ccc(-c2cc(C)no2)cc1,.
Cc1ccc(-c2nn(-c3ccccc3)cc2NC(=O)CCl)cc1,-71.1
COc1ccc(/C=N/Nc2ccccn2)cc1OC,-114.5
C/C(=N\NC(=O)c1ccc2c(c1)OCCO2)c1ccccc1,.
COc1ccc(/C=N/Nc2nnc(-c3ncc[nH]3)c3ccccc23)cc1,-203.1
O=C(CCl)Nc1cccc(-c2cnc3ccccc3n2)c1,-622.3
Cc1cc(C(=O)NCCc2ccccc2)ccc1[N+](=O)[O-],-116
O=C(Nc1ccc(OC(F)F)c(Cl)c1)c1ccccn1,-92
OCc1cn(-c2ccccc2)nc1-c1ccc(Br)cc1,-117
SMILES,aSyn UTR act
COc1ccc(-c2ccc(/C=C3/C(=N)N4C=CSC4=NC3=O)o2)c([N+](=O)[O-])c1,-116.4
COc1cccc(C(=O)Nc2nnc(-c3ccccc3)s2)c1OC,-112.9
C/C(=N\OCC(=O)NCC(F)(F)F)c1cc2ccccc2o1,-76
Cc1ccc(Nc2nc(N)nc(CSC(=S)N3CCOCC3)n2)cc1,-127.3
CC1(C)CCc2cc(-c3ccn(S(=O)(=O)c4ccccc4Cl)n3)ccc2O1,-84.0
C=CCNc1oc(-c2ccc(OC)cc2)nc1C#N,-135
N#CC1=C(N)OC2=C(CC/C2=C\c2ccccc2)C1c1ccccc1 (stereo not drawn),-63
O=C(O)c1ccc(N/N=C/c2ccc(-c3cccc(Cl)c3)o2)cc1,-114
CCOC(=O)Cc1csc(NC(=O)/C=C\c2ccccc2Cl)n1,-194.1
O=C(Nc1ccc(N=Nc2ccccc2)cc1)c1ccccc1Cl,-170.1
CCOC(=O)c1c(C)[nH]c(C(=O)OCc2ccc(F)cc2)c1C,-170
CC(/C=N/NC(=O)c1cccc(F)c1)=C\c1ccccc1,-254
Cc1ccc(N/C=C2\C(=O)C3(C)CCC2C3(C)C)cc1C (stereo not drawn),-63.2
O=C(OCc1nc2ccccc2s1)c1ccco1,-96.6
CCc1ccc(NC(=O)Nc2ccc3c(c2)CCC3)cc1,-125
Cc1ccsc1C(=O)NN=C1CCCCCC1,-127.5
CCCn1nnc(NC(=O)c2ccc(-c3ccccc3)cc2)n1,-217.6
O=C(Nc1ccccn1)c1ccco1,-100
CCN(CC)S(=O)(=O)c1ccc(N/N=C/c2cc(OC)ccc2O)nc1,.
O=c1[nH][nH]c(C(F)(F)F)c1C=Nc1ccc(Cl)cc1,-71
COc1ccccc1Nc1nc(NCCO)nc(N)c1[N+](=O)[O-],.
CC(=O)Nc1ccc(Nc2ncnc3c2cnn3-c2cccc(C)c2)cc1,-159
